Z-score data for 26 compounds are collected here from PubChem BioAssay.

Values without a mark were called inactive.

This assay is described as follows: yeast growth modulation, basal conditions, primary screen, YJM789 clinical isolate, OD600, 24 h (AID 1089).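 Further: growth of clinical yeast isolate S. cerevisiae YJM 789 seeded 1000 cells per well; test concentration not given here.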 Conditions: S. cerevisiae YJM789 growth, higher = more signal, called active from +8 up or from −8 down.
Take `CCCCCCc1nc(Cc2cc(OC)c(OC)c(OC)c2)cc2c1[Si](C(C)C)(C(C)C)O[C@H]2c1ccccc1`: the z-score was 0.153.

For the compound `COC(=O)[C@]1(CCC(=O)OC(C)(C)C)N=C(c2ccc(OCCCO)cc2)O[C@@H]1c1ccccc1N=[N+]=[N-]`, the z-score is 1.15. Take `C[C@@H]1ON(c2ccc(I)cc2)[C@H](c2cccc(NC(=O)OCC3c4ccccc4-c4ccccc43)c2)[C@H]1C(=O)N1C(=O)OC[C@H]1Cc1ccccc1`: the z-score was 0.882. Under `CC1CC/C=C\[C@H]2OC34C=CCN(C(C)(C)C)C(=O)[C@H]3N(CCCO)C(=O)[C@@H]4C2C(=O)O1` (stereo partly specified) stands 0.884; under `COc1ccc([Si](C)(C)[C@H]2[C@H](CC(=O)N3Cc4ccccc4C[C@H]3CO)O[C@@]3(C(=O)N(c4ccccc4)c4ccccc43)[C@@H]2C)cc1`, -2.39; under `CCCNC(=O)[C@@]1(Sc2ccc(C)cc2)CC(=O)N(Cc2ccccc2Cl)[C@@H]1c1ccc(CO)cc1I`, -1.17.

As for `N#Cc1ccc(-c2cccc(=O)o2)cc1`, the z-score was -0.24. Regarding `CCCCC(O)C1C=CC2C(=O)N(c3ccccc3)C(=O)C2N1Nc1ccccc1` (stereo unspecified), the z-score was 0.102. On to `CC(C)=CCCC=C(C)C(O)C1C=CC2C(=O)N(c3ccccc3)C(=O)C2N1Nc1ccc(C#N)cc1` (stereo unspecified), for which the z-score is -1.67. On to `COCCOC(=O)N1C(=O)[C@@]2(c3cc(C#CC4(O)CCCCCC4)ccc31)[C@H](c1ccc(O)cc1)N1[C@H](c3ccccc3)[C@H](c3ccccc3)OC(=O)[C@H]1[C@@H]2C(=O)N1CCCCCCC1`, for which the z-score was -0.016. With `COCCOC(=O)N1C(=O)[C@@]2(c3cc(C#Cc4ccc(OC)cc4)ccc31)[C@H](c1ccc(OCCO)cc1)N1[C@H](c3ccccc3)[C@H](c3ccccc3)OC(=O)[C@H]1[C@@H]2C(=O)NC[C@H](O)c1ccccc1`, the z-score is 3.3. Consider `O=C(N1CCOCC1)[C@@]1(Cc2ccccc2)COC(c2ccc(OCCCO)cc2)=N1`, for which the z-score is -0.731. Under `COC(=O)c1cccc([C@H]2OC(=CC(=O)OC(C)C)C[C@@H](c3cccc(C(=O)OC)c3)O2)c1` stands -0.132. As to `CN1C(=O)[C@@H]2[C@@H](CC(COc3ccccc3)=C3[C@@H](CCc4ccccc4)OB(O)C[C@@H]32)C1=O`, the z-score was -0.973. Under `C=C(COC)C(=O)CC[C@@H](OC(=O)c1ccccc1-c1ccccc1C(=O)O)c1ccc(OCCO)cc1` stands -0.656. As for `C=C(CCCC)C(=O)CC[C@H](OC(=O)c1ccccc1-c1ccccc1C(=O)O)c1ccc(OCCO)cc1`, the z-score was -0.338. Take `C[N+](C)(C)CCCC[C@@H]1NC(=O)[C@H]2C[C@@H](C(=O)NCCCCCNC(=O)CS)[C@@H](c3cccc(OCCO)c3)N2C1=O`: the z-score was -0.802. Under `CC(C)NC(=O)[C@@]1(c2ccc([N+](=O)[O-])cc2)CC(=O)N(CC23CC4CC(CC(C4)C2)C3)[C@@H]1c1ccc(CO)cc1` stands -0.383; under `CC(=O)OCC1C2CC[C@H]3C(OCc4ccc(F)cc4C(F)(F)F)OC[C@]4(C)[C@H]3C2=C(CN4C(=O)OC(C)(C)C)[C@H](C)C1COC(C)=O` (stereo partly specified), 1.56. Under `CC(C)(C)OC(=O)CC[C@]1(C(=O)NCC(O)CO)N=C(c2ccc(OCCCO)cc2)O[C@H]1c1ccccc1N=[N+]=[N-]` (stereo partly specified) stands -0.652. As to `CCOC(=O)C1=CCC(c2cc3ccccc3[nH]2)N(CCN2CC(C(=O)OCC)=CCC2c2cc3ccccc3[nH]2)C1` (stereo unspecified), the z-score is -1.61. As to `COCC(=C=CC[C@H](O)c1ccccc1OCCO)C[C@H](O)COCc1ccccc1`, the z-score was -0.16. As for `CN(C)CCCCNC(=O)[C@H]1C[C@H]2C(=O)N3CCC[C@H]3C(=O)N2[C@H]1c1cccc(OCCO)c1`, the z-score is 0.752.

As for `COCCCNC(=O)[C@@H]1c2ccccc2C(=O)N(Cc2ccc(OC(F)(F)F)cc2)[C@H]1c1ccc(CO)cc1`, the z-score was -0.975. `COc1ccc(C#Cc2ccc3c(c2)[C@]2(C(=O)N3)[C@H](C(=O)O)[C@H]3C(=O)O[C@H](c4ccccc4)[C@H](c4ccccc4)N3[C@@H]2c2ccccc2OCCO)cc1`: the z-score was 1.79. In the case of `O=C1O[C@H](Cc2ccccc2)[C@@H]2[C@H]3C=CCCC=C3CN2[C@H]1Cc1ccc(O)cc1` it was -0.055.
